Platelet DG rel: platelet dense granule release activity; human platelet-rich plasma, SFLLRN dense granule ATP release, luminescence; inhibition, %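 (compounds screened at 7.5 µM in platelet-rich plasma)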; hit rate 0.22% among 300,000;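 active means mean replicate score, as percent of positive control, at or above 50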
CHT inh: inhibits the human high affinity choline transporter; CHT-expressing cells, membrane potential dye, choline response; stronger effect = lower value; B-score at 10 µM; hit rate 0.86% among 310,000; AID 488975;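 active means B-score over 3 SD under the library average, and starting fluorescence ratio not unusually high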;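 further: choline stimulus applied at its EC90 after an EC20 pre-addition; B-score computed on integrated fluorescence ratio after choline addition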
Target sequence (Q9GZV3 whole entry, looked up): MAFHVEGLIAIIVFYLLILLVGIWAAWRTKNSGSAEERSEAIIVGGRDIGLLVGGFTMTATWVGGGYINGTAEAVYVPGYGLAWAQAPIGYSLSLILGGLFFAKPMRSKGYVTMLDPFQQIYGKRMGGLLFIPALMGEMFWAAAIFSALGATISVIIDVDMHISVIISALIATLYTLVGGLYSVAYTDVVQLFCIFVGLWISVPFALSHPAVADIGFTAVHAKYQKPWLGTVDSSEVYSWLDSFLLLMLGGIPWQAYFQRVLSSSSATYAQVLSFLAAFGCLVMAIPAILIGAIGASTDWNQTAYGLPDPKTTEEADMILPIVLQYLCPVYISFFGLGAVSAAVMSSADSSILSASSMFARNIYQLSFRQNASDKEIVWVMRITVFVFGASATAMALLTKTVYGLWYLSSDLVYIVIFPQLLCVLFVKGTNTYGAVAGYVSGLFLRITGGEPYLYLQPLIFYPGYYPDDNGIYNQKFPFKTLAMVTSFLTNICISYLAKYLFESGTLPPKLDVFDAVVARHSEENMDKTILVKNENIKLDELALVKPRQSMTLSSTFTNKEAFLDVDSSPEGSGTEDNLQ
VLA-4 inh: inhibition in a human VLA-4 binding assay; P13612; VLA-4 expressing cells, ligand binding flow cytometry; inhibition, % (about 7 µM as worked out from the volumes in the protocol); hit rate 0.2% among 330,000; in the data active means inhibition above about 50%
HIF act: HIF pathway transcriptional activation; U2OS HRE-luciferase reporter, luminescence; normalized: DMSO 0%, desferrioxamine 100%; hit rate 0.32% among 300,000; activation, % at 7.5 µM (by protocol);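 active means mean activation of at least 10% of the iron chelator positive control signal, with at least half of replicates also reaching 10%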
CHT PAM: allosterically activates the human high affinity choline transporter; Q9GZV3; CHT-expressing cells, membrane potential dye, choline EC20; stronger effect = higher value; LV-AA mutant CHT in HEK293 cells; B-score at 10 µM; hit rate 0.49% among 310,000; AID 488977;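 active means initial fluorescence not abnormally high and integrated response B-score, plate-corrected, over 3 SD above library mean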
AI-2 QS modul: modulators of Vibrio harveyi AI-2 quorum sensing system; activity change, % at 7.5 µM; hit rate 0.4% among 300,000; Vibrio harveyi JMH597 AI-2 luminescence/OD600 ratio, 9 h; stronger effect = lower value; strain lacks LuxN and CqsS sensors; 0 = neutral-control median; AID 2094; in the data active means activity change below about -75%, passing the limit was not always enough;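 further: luminescence divided by OD600 gain over 9 h not by final OD600 alone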
CHT block conf: human CHT inhibition, confirmatory screen; shares compounds with CHT inh; CHT-expressing cells, choline membrane potential dye; LV-to-AA substituted CHT, HEK293 cells; CHT activity remaining % of control (stronger effect = lower value), % at 10 µM; hit rate 70% among 2,400; AID 493221;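 active means choline transporter activity left, mean of duplicates at 10 µM, below buffer-only control mean minus 3 SD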;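 further: depolarization triggered by choline at its EC90 following an EC20 pre-addition; 0% = hemicholinium-3 full block and 100% = buffer-only control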
HEK293 CHT ctr: counter-screen for CHT inhibitors: effect in parental HEK293 cells. hit rate 4% among 2,400. AID 493222. membrane potential ratio readout (active if shifted either direction beyond buffer ±3SD; no single direction) at 10 µM. membrane potential dye, choline response; active = decrease or increase beyond buffer ±3SD. shares compounds with CHT inh;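 further: parental cells lack the transporter so any hit is non-specific; ratio is peak minus trough fluorescence over baseline after EC90 choline challenge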
CHT activ conf: human CHT activation, confirmatory screen; hit rate 91% among 2,500; CHT-expressing cells, membrane potential dye fluorescence (FDSS); % of choline EC20–EC90 response window; HEK293 expressing CHT LV-AA mutant; choline added at its EC20; shares compounds with CHT PAM; activation, % at 10 µM;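 active means primary screen active, with duplicate mean activation above negative control mean plus 3 SD, cut at about 11% in these data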
HEK293 MP dye: activity in parental HEK293 cells lacking CHT; shares compounds with CHT PAM; membrane potential dye fluorescence (FDSS); measured after EC20 choline addition; ratio readout change at 10 µM, hits read low; hit rate 62% among 2,500; AID 623908;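 active means duplicate-averaged ratio beyond 3 SD from buffer wells, up or down, though filed actives are nearly all decreases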
Active calls of the source: *; i = inactive; ? = inconclusive; · = not tested or not shown; ! = repeats disagree. This is a sample that favours compounds with a hit; in the whole collection about 2.2% have one here.

SMILES	Platelet DG rel	CHT inh	VLA-4 inh	HIF act	CHT PAM	AI-2 QS modul	CHT activ conf	HEK293 MP dye	others
COc1cc2c(cc1OC)C(c1cccs1)N(C(=S)NC(C)C)CC2 (stereo not drawn)	4	i	19	-1	8.7*	-9	14*	i
Cc1cc(NC(=O)c2ccc3c(c2)C(=O)N(C)C3=O)no1	0	i	12	0	i	25	44*	-42*
CCNc1c(NC(C)=O)c(=O)oc2ccccc12	1	i	3	0	i	13	1	i
O=C(COc1ccc([N+](=O)[O-])cc1)N(Cc1ccccc1)Cc1ccccc1	-6	i	-7	-1	i	-2	24*	i
Cc1ccc(N=C(NOCc2ccc(Cl)cc2Cl)c2nonc2N)c(C)c1	11	i	1	0	8.8*	21	28*	i
Cc1ccc2nc(NC(=O)CN3C(=O)C4CC=CCC4C3=O)sc2c1 (stereo not drawn)	·	-5.2*	1	·	i	-58	·	·	CHT block conf=i;HEK293 CHT ctr=i
CN(C)c1nc(-c2cn(CCC#N)c3ccccc23)cs1	-8	i	2	0	i	6	·	·
Cc1csc(=O)n1CC(=O)OCC(=O)NCc1ccc(Cl)cc1Cl	3	i	-9	0	i	10	·	·
COCCNc1nc(-c2ccccc2)nc2ccccc12	-3	i	7	0	i	21	31*	-36*
CC(Sc1nncs1)C(=O)Nc1ccc(S(=O)(=O)Nc2ncccn2)cc1 (stereo not drawn)	·	·	-3	·	·	·	·	·
CCC[N+](CC#CCO)(CC#Cc1ccccc1)CCC	3	i	22	0	i	4	·	·
Cc1cccc(C(=O)NNC(=S)NC(=O)c2ccccc2)c1	-6	-7.4*	8	0	i	?	·	·	CHT block conf=41%*;HEK293 CHT ctr=i
Clc1ccc2oc(-c3cccnc3)nc2c1	-2	i	3	5	i	17	·	·
COc1ccc(CC(=O)N2CCc3cc(OC)c(OC)cc3C2C)c(OC)c1 (stereo not drawn)	·	-12*	4	-1	i	19	·	·	CHT block conf=i;HEK293 CHT ctr=i
COC(=O)c1c(NC(C)=O)sc2c1CCN(Cc1ccccc1)C2	1	i	-12	-1	7.2*	6	40*	-66*
CCN(CC)S(=O)(=O)c1ccc(NC(=S)NC(=O)C2CCC2)cc1	-1	·	·	-9	·	11	·	·
COC(=O)C(=CC(=CN(C)C)C=C(C(=O)OC)C(=O)OC)C(=O)OC	31	i	10	-1	i	12	·	·
COc1ccc(CCC(=O)N2CCc3ccccc32)cc1	-2	i	6	5	i	15	·	·
Cc1ccc(S(=O)(=O)N2CCN(C(=O)COC(=O)CCCOc3ccccc3)CC2)c(C)c1	·	·	38	·	·	·	·	·
Cc1ccc(S(=O)(=O)N2CCCOC2CNC(=O)C(=O)NC2CCCCC2)cc1 (stereo not drawn)	0	i	1	0	i	18	·	·
CCOC(=O)c1sc(NC(=O)c2c(CC)noc2C)nc1C	·	·	2	·	·	·	·	·
COc1ccc(CC(=O)Nc2ccc(S(=O)(=O)NC(C)C)cc2)cc1	-13	i	29	0	i	-53	·	·
c1ccc(CN2CCN(CCN3CCn4c3nc3ccccc34)CC2)cc1	1	i	7	0	i	7	27*	i
O=C(Oc1ccc(-n2cnnn2)cc1)c1ccccc1	1	i	-14	0	i	38	·	·
COCCCn1c(C)cc(C(=O)CN2c3cccc4cccc(c34)S2(=O)=O)c1C	·	·	12	·	·	·	·	·
SMILES	Platelet DG rel	CHT inh	VLA-4 inh	HIF act	CHT PAM	AI-2 QS modul	CHT activ conf	HEK293 MP dye	others
CCOC(=O)c1nn(-c2ccc(C)c(C)c2)c(=O)c(C#N)c1C	-3	i	2	-1	i	5	·	·
COc1ccc(CNC(=O)C(C)OC(=O)CCN2C(=O)C3CC=CCC3C2=O)cc1 (stereo not drawn)	-6	i	1	0	i	8	·	·
CCOc1ccccc1NC(=O)CSc1nnc(-c2ccco2)o1	2	i	-17	0	16*	14	7	i
CCOC(=O)C1=C(c2ccccc2)OC(N)=C(C#N)C1c1cccs1 (stereo not drawn)	28	i	2	0	i	13	·	·
CCOC(=O)c1cnc2c(Cl)cccc2c1NCCN1CCOCC1	3	-5.8*	5	0	i	17	·	·	CHT block conf=i;HEK293 CHT ctr=2.8*
O=C(c1cc(-c2ccccn2)nc2c(Cl)cccc12)N1CCN(S(=O)(=O)c2ccccc2)CC1	-1	i	-8	0	i	10	·	·
CN1CCN(c2ccc([N+](=O)[O-])cc2NC(=O)c2ccccc2)CC1	-3	i	11	0	8.5*	-18	62*	-88*
O=c1[nH]c2c(c(=O)[nH]1)CCC2	-1	i	-2	0	i	-5	·	·
CC(C)c1ccccc1NC(=O)Cn1c(-c2ccccc2Cl)nc2ccccc21	-10	i	-7	0	i	-6	22*	i
COc1ccc2nc(NC3=NCCC3)sc2c1	-5	i	0	3	6.5*	0	54*	-45*
COc1cccc(C(c2nnnn2Cc2ccccc2)N2CCN(C(=O)c3ccco3)CC2)c1OC (stereo not drawn)	2	i	-10	-1	i	3	·	·
COc1ccc(C(=O)CSc2nc(C)cc(=O)[nH]2)cc1	3	-5.6*	4	0	i	18	·	·	CHT block conf=i;HEK293 CHT ctr=i
COc1cc2cc(CCCOC(=O)c3ccc4c(c3)OCO4)oc(=O)c2cc1OC	·	·	-2	·	·	·	·	·
Cc1cc(C)n2nc(C(=O)N/N=C/c3ccco3)nc2n1	-2	i	0	0	7*	23	59*	-60*
CCc1cc(C(=O)COc2ccccc2F)c(O)cc1O	3	-5.8*	3	0	i	40	·	·	CHT block conf=i;HEK293 CHT ctr=i
